Outcome and AC50 data for seven compounds are collected here from PubChem BioAssay (EPA / NIEHS).

Results filed as inconclusive are left out. Activity calls are given as the source filed them. The calls were made as follows: active = hit-call score of the fitted dose curve at least 0.9, where 1 is the maximum; inconclusive = response in the unintended direction; inactive = score below 0.9.

The target of this assay is human Retinoid X Receptor beta (RXRb), RXRB (gene 6257) (UniProt P28702). Description: ATG_RXRb_TRANS: Attagene TRANS-FACTORIAL HepG2 Assay for human Retinoid X Receptor beta (RXRb) (AID 2283013). A digest of the protocol: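 HepG2 cells transiently transfected with multiplexed reporter units driven by GAL4-UAS and exogenous chimeric NR-Gal4 proteins; treated 24 h. Reporter mRNA measured by RT-PCR, 6-FAM labelling and capillary electrophoresis; gain-of-signal fitted versus DMSO baseline.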
Chain of human Retinoid X Receptor beta (RXRb), RXRB (gene 6257) (P28702 whole entry, looked up, the tested form may be a part): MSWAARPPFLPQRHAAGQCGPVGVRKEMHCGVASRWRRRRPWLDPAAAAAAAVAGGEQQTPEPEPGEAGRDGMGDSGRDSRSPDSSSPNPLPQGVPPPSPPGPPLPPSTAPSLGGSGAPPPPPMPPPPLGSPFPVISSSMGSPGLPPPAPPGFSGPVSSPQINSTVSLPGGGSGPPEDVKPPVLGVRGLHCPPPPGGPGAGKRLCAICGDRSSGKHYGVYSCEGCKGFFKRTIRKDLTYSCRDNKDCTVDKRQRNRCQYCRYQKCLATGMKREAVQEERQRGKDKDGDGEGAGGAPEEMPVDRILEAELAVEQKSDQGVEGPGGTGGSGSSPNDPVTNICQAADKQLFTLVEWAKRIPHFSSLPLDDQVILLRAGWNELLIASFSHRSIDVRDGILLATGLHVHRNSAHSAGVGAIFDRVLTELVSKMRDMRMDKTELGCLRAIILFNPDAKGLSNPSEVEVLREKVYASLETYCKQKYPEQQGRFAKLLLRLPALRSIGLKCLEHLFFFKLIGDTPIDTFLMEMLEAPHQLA
Take `CC(C)(C1CCC(O)CC1)C1CCC(O)CC1` (configuration not stated): the outcome was inactive.

For `Cc1cccc(N=Nc2ccc(N(C)C)cc2)c1`, the compound was called inactive.

In the case of `CCC[N+](CCC)(CCC)CCC`, the compound was called inactive.

`CC(C)CP(=S)(S)CC(C)C`: the result was inactive.

For the compound `O=C(O)COc1ccc(Cl)cc1`, the compound was called inactive.

In the case of `O=C=Nc1ccc(Cl)cc1`, the call was inactive.

The term AC50 denotes the concentration giving half of the maximal activity seen. With `CCCCCCCCCCCCCCC(Br)C(=O)O` (configuration not stated), the AC50 is 9.18 µM (active).
